Hits are enriched below; roughly 5.2% of the tested compounds scored in any of these assays.
mIDH1 inhibitor – human IDH1 R132H inhibition; O75874; IDH1-R132H enzyme, NADPH consumption, diaphorase/resazurin fluorescence; Potency, µM (series often up to 76.6 µM), most hits filed as inhibitors; hit rate 0.093% among 390,000; AID 602179; note: nearly all actives have a fitted effect of over 65% in size
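IDH1-R132H (0.5 ug/mL dispensed) in pH 7.5 Tris buffer was preincubated 30 min with compound, then given a substrate mix of 0.016 mM NADPH and 2 mM alpha-KG for 80 min at room temperature; remaining NADPH was read by diaphorase/resazurin fluorescence.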
VDR inh – vitamin D3 receptor (human) inhibition; VDR-SRC2-3 peptide fluorescence polarization, 2 h; Potency, µM, usual class: inhibitors; hit rate 0.93% among 400,000
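VDR–SRC2-3 interaction, FP format. Cmpds 23 nl via pintool, brief spin, 2 h ambient incubation.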
TrxR1 inh – inhibitors of rat thioredoxin reductase 1 | O89049 | recombinant rTrxR1, NADPH fluorescence consumption, selenite substrate | Potency, µM (series often up to 114 µM), actives largely listed as inhibitors | hit rate 1% among 390,000; note: nearly all actives have a fitted effect of over 65% in size
Target sequence (O89049 whole entry, looked up): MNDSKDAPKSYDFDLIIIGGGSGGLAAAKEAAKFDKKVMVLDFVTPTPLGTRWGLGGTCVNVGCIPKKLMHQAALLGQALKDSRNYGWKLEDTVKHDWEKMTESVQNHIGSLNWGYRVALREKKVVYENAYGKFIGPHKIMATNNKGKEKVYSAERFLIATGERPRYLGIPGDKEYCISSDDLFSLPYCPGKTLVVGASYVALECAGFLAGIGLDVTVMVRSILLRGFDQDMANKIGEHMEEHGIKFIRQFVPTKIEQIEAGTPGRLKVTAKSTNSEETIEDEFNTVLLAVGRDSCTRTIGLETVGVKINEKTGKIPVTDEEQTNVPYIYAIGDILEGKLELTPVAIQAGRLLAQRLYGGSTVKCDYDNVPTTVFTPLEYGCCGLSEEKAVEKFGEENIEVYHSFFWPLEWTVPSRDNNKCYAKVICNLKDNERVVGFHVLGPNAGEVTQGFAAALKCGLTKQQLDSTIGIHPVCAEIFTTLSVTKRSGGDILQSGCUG
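Rat TrxR1 (90 nM in the dispensed reagent) was pre-reduced with 400 uM NADPH for 5 min at room temperature, then incubated with compound for 15 min. After 400 uM selenite was added, NADPH fluorescence (Ex 340/Em 450 nm) was followed for 8 min.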
PLK1 PBD inh – PLK1 (human) polo-box domain binding inhibition; AID 720504; Potency, µM, hits mostly inhibitors; hit rate 2.8% among 360,000; Plk1 PBD binding of FITC phosphopeptide, fluorescence polarization; P53350; note: series mostly up to about 57 µM; nearly all actives have a fitted effect of over 65% in size
Sfp inh – blocks B. subtilis Sfp PPTase activity. AID 1490. Q9F4F7. Potency, µM, hits mostly inhibitors. Biochemical Sfp PPTase activity, qHTS. hit rate 3.5% among 310,000;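 note: the enzyme is Sfp with the accession as filed and its product quenches rhodamine fluorescence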
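After 15 min at room temperature with compound, 15 nM Sfp received 5 uM rhodamine-CoA plus 12.5 uM BHQ-2-ybbR (50 mM Hepes pH 7.6, 10 mM MgCl2). Rate came from the fluorescence difference over 30 min, ex 525/em 598 nm.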
TrxR1 substrate – is turned over as a substrate by rat TrxR1. Potency, µM (top dose mostly 114 µM). purified TrxR1 substrate turnover, NADPH consumption readout. O89049. hit rate 0.01% among 390,000; note: nearly all actives have a fitted effect of over 50% in size
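Rat TrxR1, dispensed at 90 nM, was prereduced with 400 uM NADPH (final) for 5 min at ~22 deg C, then incubated with compound 15 min before 400 uM selenite. A first-read NADPH fluorescence drop versus no-compound background flagged substrates.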
Hits are given with their value; ! = not confirmed by another sample; [ ] = another dose, or the depositor's remark. Calls come from the whole dose curve; as a rule, active = well fitted curve in the direction sought with a large enough effect; inconclusive = small, poorly fitted or top-dose-only effect, or another doubt; inactive = no such curve, though single readings can be large; an effect the other way counts as inactive or inconclusive.

`C=CCOc1cccc(CNCCCN2CCOCC2)c1` gave mIDH1 inhibitor inactive, VDR inh inactive, TrxR1 inh inactive, PLK1 PBD inh inactive, Sfp inh inactive and TrxR1 substrate inactive.
For Cc1ccccc1OCC(=O)Nc1ccc(NC(=O)c2ccco2)cc1 the results were mIDH1 inhibitor inactive, VDR inh inactive, TrxR1 inh inactive, PLK1 PBD inh 21µM, Sfp inh inactive and TrxR1 substrate inactive.
For CC(=O)c1ccc(NC(=S)NNC(=O)NC2CCCCC2)cc1 the results were mIDH1 inhibitor inactive, VDR inh inactive, TrxR1 inh inactive, PLK1 PBD inh inactive, Sfp inh 16µM and TrxR1 substrate inactive.
`O=C(O)c1ccc2[nH]c3c(c2c1)CSCC3` gave mIDH1 inhibitor inactive, VDR inh 44.7µM, TrxR1 inh inconclusive, PLK1 PBD inh inconclusive, Sfp inh 39.8µM and TrxR1 substrate inactive.
`COc1ccc2cc(C#N)c(SCC(=O)OCc3ccccc3)nc2c1` gave VDR inh inactive, TrxR1 inh inactive and TrxR1 substrate inactive.
Cc1cccc(NC(=O)c2ccccc2[N+](=O)[O-])n1 was read as mIDH1 inhibitor inactive, VDR inh inactive, TrxR1 inh inactive[11.4 µM], PLK1 PBD inh inactive, Sfp inh inactive and TrxR1 substrate inactive.
Screening O=C(CSc1nnc2scc(-c3ccccc3)n12)N1CCN(Cc2ccccc2)CC1 returned mIDH1 inhibitor inactive, VDR inh inactive, TrxR1 inh inactive, PLK1 PBD inh inactive, Sfp inh inactive and TrxR1 substrate inactive.
For O=C1C=CC(=O)N1c1ccccc1N1C(=O)C=CC1=O the results were mIDH1 inhibitor inactive, VDR inh 3.16µM, TrxR1 inh 0.316µM, PLK1 PBD inh 1.5µM and TrxR1 substrate inactive.
CN1CCc2c(sc3c2C(=O)NC(c2ccc(-c4cccc(Cl)c4)o2)N3)C1 (configuration not stated) was read as mIDH1 inhibitor inactive, VDR inh inactive, TrxR1 inh inconclusive, PLK1 PBD inh inactive, Sfp inh 50.1µM and TrxR1 substrate inactive.
`CC(=O)Nc1sc2c(c1C#N)CCCC2` gave mIDH1 inhibitor inactive, VDR inh inactive, TrxR1 inh inactive, PLK1 PBD inh inactive, Sfp inh inactive and TrxR1 substrate inactive.
Screening Cc1ccccc1NC(=O)C1c2cccc[n+]2CC(=O)N1c1c(C)cccc1C (configuration not stated) returned mIDH1 inhibitor inactive, VDR inh inactive, TrxR1 inh inactive, PLK1 PBD inh inconclusive, Sfp inh 50µM and TrxR1 substrate inactive.
For CC1=CC(=NOC(=O)c2cccc([N+](=O)[O-])c2)C=C(C)C1=O the results were mIDH1 inhibitor inactive, VDR inh inconclusive, TrxR1 inh 10µM, PLK1 PBD inh 6.7µM, Sfp inh inactive and TrxR1 substrate inactive.
For CN1CCN(C(=S)c2ccc(N(C)C)cc2)CC1 the results were mIDH1 inhibitor inactive, VDR inh inconclusive, TrxR1 inh inactive, PLK1 PBD inh 10µM, Sfp inh inactive and TrxR1 substrate inactive.
`O=C(N/N=C/c1ccoc1)c1ccc(Cl)cc1` gave mIDH1 inhibitor inactive, VDR inh inactive, TrxR1 inh inactive, PLK1 PBD inh inactive, Sfp inh 50µM and TrxR1 substrate inactive.
`O=C(Cn1cc(S(=O)(=O)Cc2ccccc2F)c2ccccc21)N1CCOCC1` gave mIDH1 inhibitor inactive, VDR inh inactive, TrxR1 inh inactive, PLK1 PBD inh inactive, Sfp inh inactive and TrxR1 substrate inactive.
`CC(=O)NC(=S)Nc1sc2c(c1C#N)CCCCC2` gave mIDH1 inhibitor inactive, VDR inh inactive, TrxR1 inh inactive, PLK1 PBD inh 10.6µM, Sfp inh 50.1µM and TrxR1 substrate inactive.
Screening Cc1ccc(/C=C/C(=O)N2CCN(S(=O)(=O)/C=C/c3ccccc3)CC2)o1 returned mIDH1 inhibitor inactive, VDR inh inactive, TrxR1 inh inactive, PLK1 PBD inh inactive, Sfp inh 7.94µM and TrxR1 substrate inactive.
For CCCCc1nc2c(c3c1C[C@H](C)OC3)CN(S(=O)(=O)c1ccc(Cl)c3nonc13)CC2 the results were Sfp inh inactive.
Screening CC(=O)c1n[nH]nc1Nc1nc(C)cc(C)n1 returned mIDH1 inhibitor inactive, VDR inh inactive, TrxR1 inh inactive, PLK1 PBD inh inactive, Sfp inh 28.2µM and TrxR1 substrate inactive.
